Most compounds without a hit are left out; they make up all but 11% or so of the library.
Pf growth 48h = inhibits P. falciparum growth in the first generation, 48 h; P. falciparum luciferase growth in erythrocytes, 48 h; Potency, µM (top dose mostly 28.7 µM), for the others: top-dose activity change, negative = inhibition, most hits filed as inhibitors; actives 5.9% (n = 310,000); AID 504832; further: on the % scale 0 is the no-effect control and ±100 the full control effect
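A one-generation exposure of luciferase-tagged malaria parasites in RPMI 1640/Albumax erythrocyte culture, 37 C and 5% CO2. Inhibition is inferred from decreased luminescence after adding detection reagent.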
VACV Venus inh = vaccinia inhibition (Venus reporter); AID 720580; Vaccinia virus Venus reporter expression, fluorescence; actives 0.46% (n = 330,000); Potency, µM (doses to about 36.5 µM), for inactives: at the highest dose activity change, negative = inhibition, hits mostly inhibitors; calls by dose curve; tested in A549 cells; further: on the % scale 0 is the no-effect control and ±100 the full control effect; nearly all actives have a fitted effect of over 30% in size
VACV mCherry inh = vaccinia inhibition (mCherry reporter); Vaccinia virus mCherry reporter infection, fluorescence; Potency, µM (titrated, usually from 36.5 µM), without a hit: at the top dose activity change, negative = inhibition, actives largely listed as inhibitors; actives 0.63% (n = 310,000); calls by dose curve; tested in A549 cells; further: on the % scale 0 is the no-effect control and ±100 the full control effect; nearly all actives have a fitted effect of over 35% in size
Pf growth 96h = inhibits malaria parasite growth, 96 h | P. falciparum luciferase reporter growth, 96 h | Potency, µM (doses to about 28.7 µM), for the others: at the top dose activity change, negative = inhibition, most hits filed as inhibitors | actives 6.9% (n = 320,000); further: on the % scale 0 is the no-effect control and ±100 the full control effect
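96 h incubation, 37 C, 5% CO2, of luciferase-reporter P. falciparum-infected RBCs (2% hematocrit, 0.05% parasitemia final) with test compounds; endpoint luminescence.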
HCV inhibitor = HCV inhibition. Huh7.5.1 HCVcc-Cre infection, luciferase reporter, 44 h. Potency, µM (highest dose often 41.8 µM), inactives show at the top dose activity change, negative = inhibition, most hits filed as inhibitors. actives 3.4% (n = 340,000). AID 651820; further: on the % scale 0 is the no-effect control and ±100 the full control effect
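Luciferase read-out (15 sec integration) after a 15 min room-temperature substrate step quantifies HCVcc-Cre infection. Cells, 1,000 per well, had compound added 4 h post-plating, then virus at ~0.5 moi, and were cultured 44 h.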
NS1 function inh = influenza NS1 inhibition. actives 0.4% (n = 270,000). Potency, µM (doses to about 46.1 µM), for inactives: at the highest dose activity, positive = more growth; calls by dose curve; further: actives are rising curves; nearly all actives have a fitted effect of over 50% in size
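Read-out: OD600 growth recovery of NS1-expressing budding yeast. Cells grown overnight at 30C in -URA glucose medium, washed, resuspended and diluted 1:100 in 2% galactose assay medium, pH 6.0. Same strain lacking NS1 served as positive control.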
* hit, by the source's call. Unless noted, the call rests on the fitted dose curve; in most records, active means well fitted inhibition curve with a large enough effect; inconclusive means small, poorly fitted or top-dose-only effect, or another doubt; inactive means no such curve, though single readings can be large or run the other way. Potency means the concentration at half of the fitted maximal effect.

How did CCCc1sc(N/N=C/c2ccccn2)nc1-c1ccc(F)cc1 do in these assays?
Pf growth 48h: 2.6µM*; VACV Venus inh: inconclusive; VACV mCherry inh: 11µM*; Pf growth 96h: 31%; HCV inhibitor: inconclusive; NS1 function inh: 12%

How did N=C1c2ccccc2CN1c1ccc(N2CCOCC2)c(S(=O)(=O)Nc2ccc(Cl)cc2)c1 do in these assays?
Pf growth 48h: inconclusive; Pf growth 96h: 9.3µM*; NS1 function inh: 5%

How did CSCCC(NC(=O)c1ccco1)C(=O)N1CCCC(C(F)(F)F)C1 (configuration not stated) do in these assays?
Pf growth 48h: -10%; Pf growth 96h: inconclusive; HCV inhibitor: 18%

Results for CCc1ccc(NC(=S)N2CCC(NC(=O)c3ccccc3)CC2)cc1 ?
Pf growth 48h: -3%; VACV Venus inh: -14%; VACV mCherry inh: inactive; Pf growth 96h: inconclusive; HCV inhibitor: -2%; NS1 function inh: 1%

How did Cc1nn(-c2cc(N3CCCCC3)ccc2N)c(=O)c2ccccc12 do in these assays?
Pf growth 48h: 10%; VACV Venus inh: -15%; VACV mCherry inh: inactive; Pf growth 96h: 3%; HCV inhibitor: 13%; NS1 function inh: 8%

Results for Cc1ccc2nc(-c3ccccc3)cc(C(=O)N(C)CC(=O)Nc3ccccc3Br)c2c1 ?
Pf growth 48h: 13µM*; VACV Venus inh: -6%; VACV mCherry inh: inactive; Pf growth 96h: inconclusive; HCV inhibitor: inconclusive

How did O=[N+]([O-])c1ccc(CNCCc2ccccc2)cc1 do in these assays?
Pf growth 48h: 20%; Pf growth 96h: 13µM*; HCV inhibitor: 8%; NS1 function inh: -2%

What do the screens show for `Cc1ccc(C)c(NC(=O)CCC(=O)OC(C(=O)c2ccccc2)c2ccccc2)c1` (configuration not stated)?
Pf growth 48h: 3%; Pf growth 96h: inconclusive; HCV inhibitor: 21%; NS1 function inh: 14%

What do the screens show for `COc1ccc(C(=O)N[C@H](C(=O)Nc2cccc(S(=O)(=O)N3CCOCC3)c2)C(C)C)cc1`?
VACV Venus inh: -10%; VACV mCherry inh: inactive

Results for Cc1nn(-c2ccccc2)c(N2CCCC2)c1/C=N/NC(=S)Nc1ccc(F)cc1 ?
VACV Venus inh: -13%; VACV mCherry inh: inconclusive; HCV inhibitor: inconclusive

What do the screens show for `Cc1ccc(S(=O)(=O)N2CCN(C(=O)c3ccccc3Cc3ccccc3)CC2)c(C)c1`?
Pf growth 48h: inconclusive; VACV Venus inh: -14%; VACV mCherry inh: -5%; Pf growth 96h: 9.3µM*; HCV inhibitor: -29%; NS1 function inh: inconclusive

How did CCN(Cc1ccccc1)C(=O)c1[nH]c2ccc(OC)cc2c1C do in these assays?
Pf growth 48h: 8%; VACV Venus inh: -19%; VACV mCherry inh: -14%; Pf growth 96h: -3%; HCV inhibitor: 2%; NS1 function inh: -8%

Results for Cc1cccc(-n2c(SCC(=O)NCc3ccco3)nnc2-c2ccco2)c1 ?
Pf growth 48h: inconclusive; VACV Venus inh: -8%; VACV mCherry inh: -14%; Pf growth 96h: 5.2µM*; HCV inhibitor: 13%; NS1 function inh: 1%

Results for CCCCCCN(C(=O)CCCCCN1C(=O)NC(c2ccc([N+](=O)[O-])cc2)C(C(=O)OCc2ccccc2)=C1C)C(C(=O)NCCCC)c1ccc(OCC(=O)OC)c(C(=O)OC)c1 (configuration not stated) ?
Pf growth 48h: 1.9µM*; Pf growth 96h: 3.3µM*; NS1 function inh: 1%

How did COC(=O)C1=C(c2ccc(Cl)c(C(F)(F)F)c2)C[C@@H]2CC[C@H]1N2C(=O)NCC1CC1 do in these assays?
Pf growth 48h: 12µM*; VACV Venus inh: inconclusive; VACV mCherry inh: -8%; Pf growth 96h: 6.6µM*; HCV inhibitor: inconclusive

Results for CCOc1ccc(N2C(=O)S/C(=C\c3cccn3C)C2=O)cc1 ?
Pf growth 48h: 3.3µM*; VACV Venus inh: 1%; VACV mCherry inh: -18%; Pf growth 96h: 2.9µM*; HCV inhibitor: -23%; NS1 function inh: 8%

Results for COc1ccccc1CNC(=O)C1CCC(CNS(=O)(=O)c2cccs2)CC1 (configuration not stated) ?
Pf growth 48h: -5%; VACV Venus inh: -9%; VACV mCherry inh: inconclusive; Pf growth 96h: -2%; HCV inhibitor: -4%; NS1 function inh: -18%

What do the screens show for `Cc1cc(NC(=O)c2ccc(Cl)cc2)ccc1NC(=O)c1ccccc1Cl`?
Pf growth 48h: 12%; VACV Venus inh: -11%; VACV mCherry inh: -11%; Pf growth 96h: 3.7µM*; HCV inhibitor: inconclusive; NS1 function inh: -12%

What do the screens show for `Cc1cc(C)c2cc3c(N)c(C(=O)Nc4c(C)[nH]c(=O)[nH]c4=O)sc3nc2c1`?
Pf growth 48h: -19%; VACV Venus inh: 4%; VACV mCherry inh: 3%; Pf growth 96h: -22%; HCV inhibitor: -7%; NS1 function inh: 1.4µM*

Results for CC1CCN(Cc2nnnn2CCCC(=O)N(C)C2CCOC2)CC1 (configuration not stated) ?
Pf growth 48h: 12%; Pf growth 96h: 32%; HCV inhibitor: 9%; NS1 function inh: -7%

What do the screens show for `CC[n+]1c(/C=C/N(C)c2ccccc2)oc2ccccc21`?
Pf growth 48h: 0.93µM*; VACV Venus inh: -19%; VACV mCherry inh: -28%; Pf growth 96h: -14%; HCV inhibitor: inconclusive; NS1 function inh: 2%

Results for Cn1c(SCC(=O)N2CC(=O)Nc3ccccc32)nc2ccccc2c1=O ?
Pf growth 48h: inconclusive; Pf growth 96h: inconclusive; HCV inhibitor: 0%

How did Clc1ccc([C@H](Cn2ccnc2)OCc2csc3c(Cl)cccc23)c(Cl)c1 do in these assays?
Pf growth 48h: inconclusive; Pf growth 96h: 5.7µM*

What do the screens show for `CCOc1cc(N2CCCC2)ccc1[N+](=O)[O-]`?
Pf growth 48h: 10%; VACV Venus inh: -12%; VACV mCherry inh: -26%; Pf growth 96h: 6.6µM*; HCV inhibitor: inconclusive; NS1 function inh: -4%

How did CCCCCCCCCCCCCC[N+](C)(C)C do in these assays?
Pf growth 48h: 0.95µM*; Pf growth 96h: 0.95µM*

How did CCC(C)CCN1C(N(C)C)=NC[C@@H]1C (some centres not stated) do in these assays?
Pf growth 48h: -9%; VACV Venus inh: -10%; VACV mCherry inh: inactive; Pf growth 96h: 31%; HCV inhibitor: 19%

What do the screens show for `COc1ccc(C(C)(C)C)cc1S(=O)(=O)N1CCC(C(N)=O)CC1`?
Pf growth 48h: 3%; VACV Venus inh: -5%; VACV mCherry inh: -22%; Pf growth 96h: 5%; HCV inhibitor: inconclusive; NS1 function inh: 3%

What do the screens show for `CC(C)c1ccc2[nH]c(O)c(N=NC(=S)NCCc3ccccc3)c2c1`?
Pf growth 48h: inconclusive; Pf growth 96h: 9.3µM*; HCV inhibitor: inconclusive; NS1 function inh: 13%
